MsrA act – bovine methionine sulfoxide reductase A activation. purified bovine MsrA, absorbance read-out. activation, % at 10.6 µM. actives 0.3% (n = 360,000); in the data active = activation above about 7.5%
MsrA inh – inhibitors of bovine MsrA; purified bovine MsrA, absorbance read-out; inhibition, % at 15.5 µM; actives 0.75% (n = 360,000); AID 651718; in the data active = inhibition above about 4.5%
PLCg1 inh – blocks human PLC-gamma1 enzyme activity. P19174. purified PLC-gamma1, fluorogenic substrate, fluorescence. inhibition, % at 12.2 µM. actives 0.84% (n = 370,000). AID 720700; in the data active = inhibition above about 9.5%
Target sequence (P19174 whole entry, looked up): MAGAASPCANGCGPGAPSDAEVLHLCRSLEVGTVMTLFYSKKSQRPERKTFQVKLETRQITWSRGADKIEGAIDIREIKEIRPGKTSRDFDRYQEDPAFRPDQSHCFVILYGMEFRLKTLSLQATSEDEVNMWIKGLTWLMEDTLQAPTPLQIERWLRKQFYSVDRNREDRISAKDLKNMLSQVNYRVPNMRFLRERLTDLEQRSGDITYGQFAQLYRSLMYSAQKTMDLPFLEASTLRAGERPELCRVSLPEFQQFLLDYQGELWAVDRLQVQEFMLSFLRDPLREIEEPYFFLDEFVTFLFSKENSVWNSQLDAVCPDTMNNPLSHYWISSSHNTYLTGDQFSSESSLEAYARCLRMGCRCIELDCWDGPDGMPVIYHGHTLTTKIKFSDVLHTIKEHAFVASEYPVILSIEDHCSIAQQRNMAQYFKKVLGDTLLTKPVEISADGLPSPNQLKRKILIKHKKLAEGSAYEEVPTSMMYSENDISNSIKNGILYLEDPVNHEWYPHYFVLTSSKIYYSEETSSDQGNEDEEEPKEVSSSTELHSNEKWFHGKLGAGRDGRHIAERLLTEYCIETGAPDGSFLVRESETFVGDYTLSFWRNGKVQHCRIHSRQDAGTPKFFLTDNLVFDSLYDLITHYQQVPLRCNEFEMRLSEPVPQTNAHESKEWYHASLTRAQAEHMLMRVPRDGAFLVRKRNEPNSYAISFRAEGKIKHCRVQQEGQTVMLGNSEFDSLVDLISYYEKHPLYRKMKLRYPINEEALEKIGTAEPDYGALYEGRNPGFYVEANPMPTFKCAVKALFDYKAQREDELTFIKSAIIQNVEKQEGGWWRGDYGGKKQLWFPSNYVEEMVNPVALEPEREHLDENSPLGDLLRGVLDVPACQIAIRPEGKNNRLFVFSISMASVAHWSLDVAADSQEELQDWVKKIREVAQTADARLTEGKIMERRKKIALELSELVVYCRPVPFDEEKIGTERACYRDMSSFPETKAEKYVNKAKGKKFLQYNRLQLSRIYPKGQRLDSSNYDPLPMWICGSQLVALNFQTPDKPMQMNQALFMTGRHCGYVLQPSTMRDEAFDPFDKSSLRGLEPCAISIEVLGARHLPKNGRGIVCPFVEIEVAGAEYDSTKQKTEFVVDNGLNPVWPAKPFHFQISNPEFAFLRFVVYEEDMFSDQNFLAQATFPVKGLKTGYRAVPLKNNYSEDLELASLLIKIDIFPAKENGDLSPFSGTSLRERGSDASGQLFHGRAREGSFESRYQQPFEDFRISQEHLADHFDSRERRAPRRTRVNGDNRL
PLCb3 inh – inhibitors of human phospholipase C beta3. Q01970. Purified PLC-beta3, fluorogenic substrate, fluorescence. inhibition, % at 12.2 µM. actives 0.18% (n = 370,000)
PLCg1 ctr – inhibits human PLC-gamma1 in PLC-beta3 counter-screen; shares compounds with PLCg1 inh; purified PLC-gamma1, fluorogenic substrate, fluorescence; inhibition, % at 12.3 µM; actives 3.1% (n = 3,300); in the data active = inhibition above about 9.5%
PLCb3 confirm – human PLC-beta3 inhibition, confirmation; shares compounds with PLCg1 inh; purified PLC-beta3, fluorogenic substrate fluorescence; inhibition, % at 12.3 µM; actives 1% (n = 3,300); AID 743261
Numbers stand for hits. Most compounds without a hit are left out; they make up all but 1.9% or so of the library. Cut-off read from the data, not from the text of the source, unless noted: active = inhibition above about 11%; inactive = the rest.

What do the screens show for `C#CCNC(=O)C[C@H]1C[C@@]2(C(=O)OC)C(=C[C@H](C3CCCC3)O[C@@H]2C)N(Cc2ccccc2)C1=O`?
MsrA inh: inactive; PLCg1 inh: inactive; PLCb3 inh: inactive

How did O=C(N1CCOCC1)N1CCN(Cc2ccccc2)CC1 do in these assays?
MsrA act: inactive; MsrA inh: inactive; PLCg1 inh: 10; PLCb3 inh: inactive; PLCg1 ctr: inactive; PLCb3 confirm: inactive

Results for COC(=O)C1=C(C)N(Cc2cccc(C(F)(F)F)c2)C(=NCc2ccc3c(c2)OCO3)NC1c1ccccc1C(F)(F)F (stereo unspecified) ?
MsrA inh: inactive; PLCg1 inh: inactive; PLCb3 inh: inactive

What do the screens show for `O=C(Nn1c(SCc2cccc([N+](=O)[O-])c2)nc2ccccc2c1=O)c1ccccc1`?
MsrA act: inactive; MsrA inh: inactive; PLCg1 inh: 10.7; PLCb3 inh: inactive; PLCg1 ctr: inactive; PLCb3 confirm: inactive

Results for Cc1cc(Nc2cccc(Cl)c2Cl)n2ncnc2n1 ?
MsrA act: inactive; MsrA inh: inactive; PLCg1 inh: 13.2; PLCb3 inh: inactive; PLCg1 ctr: inactive; PLCb3 confirm: inactive

How did COc1ccc(-c2[nH]nc3nc(N4CCN(C(=O)c5ccoc5)CC4)cc(C(F)(F)F)c23)cc1 do in these assays?
MsrA act: inactive; MsrA inh: inactive; PLCg1 inh: inactive; PLCb3 inh: inactive

How did CC(C)C[C@H]1COc2cc(Br)ccc2S(=O)(=O)N1Cc1cccc(Cl)c1 do in these assays?
MsrA inh: inactive; PLCg1 inh: inactive; PLCb3 inh: inactive

How did C[n+]1c(-c2ccc(C=NNC(=O)c3ccc(C(=O)NN=Cc4ccc(-c5cn6ccccc6[n+]5C)cc4)cc3)cc2)cn2ccccc21 do in these assays?
MsrA inh: inactive; PLCg1 inh: inactive; PLCb3 inh: inactive

Results for CC(C)[C@@H](C)/C=C/[C@@H](C)[C@H]1CC[C@@H]2[C@]1(C)CCC1[C@]23C=C[C@]2(C[C@@H](O)CC[C@]12C)N(c1ccc(Br)cn1)O3 (stereo partly specified) ?
MsrA inh: inactive; PLCg1 inh: 9.9; PLCb3 inh: inactive; PLCg1 ctr: inactive; PLCb3 confirm: inactive

Results for COC(=O)CN1CC(=O)N(c2ccccc2)C1=S ?
MsrA act: inactive; MsrA inh: inactive; PLCg1 inh: 10; PLCb3 inh: inactive; PLCg1 ctr: inactive; PLCb3 confirm: inactive

Results for C/C(=N\NC(=O)Cc1cccs1)c1ccco1 ?
PLCg1 inh: inactive; PLCb3 inh: inactive

Results for O=C1CN(C(=O)c2ccccc2[N+](=O)[O-])C(c2ccccc2)c2cc(Br)ccc2N1 (stereo unspecified) ?
MsrA act: inactive; MsrA inh: inactive; PLCg1 inh: 9.7; PLCb3 inh: inactive; PLCg1 ctr: inactive; PLCb3 confirm: inactive

How did N#Cc1cn(-c2ccccc2)nc1-c1ccc2c(c1)OCCO2 do in these assays?
MsrA act: inactive; MsrA inh: inactive; PLCg1 inh: inactive; PLCb3 inh: inactive

What do the screens show for `O=C(C(=O)N1CCC(CNC(=O)C2COc3ccccc3O2)CC1)c1cc2ccccc2o1` (stereo unspecified)?
MsrA inh: inactive; PLCg1 inh: inactive; PLCb3 inh: inactive

What do the screens show for `O=C1NC(=S)N/C1=C/c1cccnc1`?
MsrA act: inactive; MsrA inh: inactive; PLCg1 inh: 11; PLCb3 inh: inactive; PLCg1 ctr: inactive; PLCb3 confirm: inactive

What do the screens show for `COc1ccc(-c2noc3c2-c2nc(-c4ccc(Br)cc4)sc2CC3)cc1`?
MsrA act: inactive; MsrA inh: inactive; PLCg1 inh: 14; PLCb3 inh: inactive; PLCg1 ctr: inactive; PLCb3 confirm: inactive

How did COC(=O)N1C[C@H](OCc2cn(-c3cc(Cl)cc(Cl)c3)nn2)[C@H](OCc2cn(-c3cc(Cl)cc(Cl)c3)nn2)C[C@@H]1c1ccccc1Br do in these assays?
MsrA inh: inactive; PLCg1 inh: inactive; PLCb3 inh: inactive

How did C[C@H]1COc2cccc(NCCO)c2S(=O)(=O)N1 do in these assays?
MsrA inh: inactive; PLCg1 inh: inactive; PLCb3 inh: inactive

What do the screens show for `O=C(CSc1nnc(-c2ccccn2)n1Cc1ccco1)Nc1ccc(Oc2ccccc2)cc1`?
PLCg1 inh: 10.7; PLCb3 inh: inactive; PLCg1 ctr: inactive; PLCb3 confirm: inactive

How did Cc1cc(C(=O)OCC(=O)NC(C)c2ccccc2)c(C)o1 (stereo unspecified) do in these assays?
MsrA act: inactive; MsrA inh: inactive; PLCg1 inh: inactive; PLCb3 inh: inactive
